“And” between values parts separate entries of the source, which are not always exact repeats. Equal entries are not always repeated. Out of some 5,500 compounds screened, about 2,000 (36%) were called active. About 18% were inconclusive and are not listed. No stated cut-off is given here; in the data, active means normalized growth mostly below about 0.91 (no sharp cut-off); inconclusive means no clear call, values can overlap the other calls; inactive means mostly above about 0.92. The list shows a part of the results.
Assay: chemical genetic growth profiling, strain panel (AID 1159580);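 further: tested at 20 µM; growth read once vehicle control cultures reached saturation at 30 °C; 1 = growth at the plate median or of vehicle wells; lower values mean less growth of the strain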
Conditions: S. cerevisiae deletion strains, growth OD
[1] = locus YAL013W, strain DEP1, hits give low values
[2] = locus YMR307W, strain GAS1, hits give low values
[3] = locus YNL322C, strain KRE1, hits give low values

Measured: normalized growth

NC(N)=N[C@@H](CCC(=O)O)C(=O)O
inactive: [1] 1.03 | locus YAL040C, strain CLN3, hits give low values 1.09 | locus YCL061C, strain MRC1 (second series), hits give low values 1.01 | locus YDR363W, strain ESC2, hits give low values 1.02 | locus YER002W, strain NOP16, hits give low values 1 | [2] 1.01 | locus YNL128W, strain TEP1, hits give low values 1 | locus YNL153C, strain GIM3, hits give low values 1.02 | locus YNL175C, strain NOP13, hits give low values 1.01 | locus YNL197C, strain WHI3, hits give low values 1.02 | locus YNL224C, strain SQS1, hits give low values 1 | [3] 1.02 | locus YOR083W, strain WHI5 (second series), hits give low values 1.04

C[N+]1(C)C2CC[C@H]1CC(OC(=O)C(O)c1ccccc1)C2 (stereo partly drawn)
inactive: [1] 0.996 | locus YAL021C, strain ccr4, hits give low values 1.02 | locus YAL026C, strain drs2, hits give low values 1 | locus YAL030W, strain snc1, hits give low values 0.999 | locus YBL061C, strain skt5, hits give low values 1 | locus YBR009C, strain hhf1, hits give low values 0.996 | locus YBR021W, strain FUR4, hits give low values 0.985 | locus YBR023C, strain chs3, hits give low values 0.992 | locus YBR171W, strain sec66, hits give low values 1 | locus YBR229C, strain ROT2, hits give low values 0.996 | locus YBR231C, strain swc5, hits give low values 1 | locus YBR279W, strain paf1, hits give low values 1.01 | locus YCL011C, strain gbp2, hits give low values 0.984 | locus YCL016C, strain dcc1, hits give low values 0.971 | locus YCL029C, strain bik1, hits give low values 0.995 | locus YCL061C, strain MRC1, hits give low values 0.998 | locus YCL069W, strain vba3, hits give low values 0.996 | locus YCR088W, strain abp1, hits give low values 0.993 | locus YDL005C, strain med2, hits give low values 0.991 | locus YDL035C, strain GPR1, hits give low values 0.993 | locus YDL040C, strain nat1, hits give low values 0.997 | locus YDL074C, strain BRE1, hits give low values 1.01 | locus YDL101C, strain DUN1, hits give low values 0.996 | locus YDL134C, strain PPH21, hits give low values 1.01 | locus YDL185W, strain tfp1, hits give low values 1.01 | locus YDL192W, strain arf1, hits give low values 1.02 | locus YDR001C, strain nth1, hits give low values 0.993 | locus YDR069C, strain doa4, hits give low values 1.02 | locus YDR101C, strain arx1, hits give low values 0.976 | locus YDR137W, strain rgp1, hits give low values 0.992 | locus YDR159W, strain sac3, hits give low values 1.03 | locus YDR162C, strain NBP2, hits give low values 0.997 | locus YDR195W, strain ref2 1.01 | locus YDR297W, strain sur2, hits give low values 1 | locus YDR318W, strain mcm21, hits give low values 1.02 | locus YDR334W, strain swr1, hits give low values 1 | locus YDR335W, strain msn5, hits give low values 1 | locus YDR388W, hits give low values 1.01 | locus YDR392W, strain spt3, hits give low values 0.94 | locus YDR502C, strain sam2, hits give low values 1.02 | locus YEL003W, strain gim4, hits give low values 1.01 | locus YEL037C, strain rad23, hits give low values 1 | locus YEL061C, strain CIN8 (second series), hits give low values 1 | locus YEL061C, strain CIN8, hits give low values 0.995 | locus YER015W, strain faa2, hits give low values 1 | locus YER016W, strain bim1, hits give low values 1.01 | locus YER110C, hits give low values 1.02 | locus YER111C, strain swi4, hits give low values 0.997 | locus YER155C, strain BEM2 (second series), hits give low values 1 | locus YER155C, strain BEM2, hits give low values 0.988 | locus YER167W, strain BCK2, hits give low values 0.977 | locus YFR010W, strain ubp6, hits give low values 1 | locus YGL078C, strain dbp3, hits give low values 1.03 | locus YGL086W, strain mad1, hits give low values 1 | locus YGL167C, strain pmr1, hits give low values 1.01 | locus YGL173C, strain kem1, hits give low values 1.01 | locus YGL227W, strain vid30, hits give low values 0.988 | locus YGL240W, strain doc1, hits give low values 1.01 | locus YGL248W, strain PDE1, hits give low values 0.999 | locus YGL253W, strain hxk2, hits give low values 1 | locus YGR135W, strain pre9, hits give low values 1.04 | locus YGR229C, strain SMI1, hits give low values 0.976 | locus YGR252W, strain gcn5, hits give low values 1.03 | locus YHR013C, strain ard1, hits give low values 0.999 | locus YHR027C, strain rpn1, hits give low values 1.01 | locus YHR030C, strain SLT2, hits give low values 0.978 and 0.976 | locus YHR079C, strain IRE1 (second series), hits give low values 1.01 | locus YHR079C, strain IRE1, hits give low values 0.967 | locus YHR094C, strain hxt1, hits give low values 1.01 | locus YHR129C, strain ARP1, hits give low values 1.01 | locus YHR142W, strain chs7, hits give low values 0.973 | locus YHR200W, strain rpn10, hits give low values 1.02 | locus YIL066C, strain RNR3, hits give low values 0.999 | locus YIL073C, strain SPO22, hits give low values 1.05 | locus YIL125W, strain kgd1, hits give low values 0.995 | locus YIR030C, strain dcg1, hits give low values 1.01 | locus YJL092W, strain hpr5, hits give low values 0.995 | locus YJL095W, strain BCK1 (second series), hits give low values 0.999 | locus YJL095W, strain BCK1, hits give low values 1.01 and 0.993 | locus YJL115W, strain asf1, hits give low values 0.987 | locus YJL129C, strain trk1, hits give low values 1.01 | locus YJL134W, strain LCB3, hits give low values 0.989 | locus YJL154C, strain vps35, hits give low values 0.993 | locus YJL164C, strain tpk1, hits give low values 1 | locus YJL166W, strain qcr8, hits give low values 0.999 | locus YJL168C, strain set2, hits give low values 1.01 | locus YJL187C, strain SWE1 (second series), hits give low values 1 | locus YJL187C, strain SWE1, hits give low values 1 | locus YJR043C, strain POL32, hits give low values 1 | locus YJR066W, strain TOR1, hits give low values 0.928 | locus YKL009W, strain mrt4, hits give low values 1.01 | locus YKL068W, hits give low values 1 | locus YKL085W, strain MDH1 (second series), hits give low values 1 | locus YKL085W, strain MDH1, hits give low values 1 | locus YKL160W, strain elf1, hits give low values 1 | locus YKL190W, strain CNB1, hits give low values 0.985 | locus YKR001C, strain vps1, hits give low values 0.996 | locus YKR026C, strain gcn3, hits give low values 0.999 | locus YKR091W, strain srl3, hits give low values 0.997 | locus YLL001W, strain dnm1, hits give low values 0.98 | locus YLL026W, hits give low values 0.999 | locus YLL041C, strain sdh2, hits give low values 1 | locus YLR027C, strain aat2, hits give low values 1 | locus YLR039C, strain RIC1, hits give low values 0.967 | locus YLR058C, strain SHM2, hits give low values 1.01 | locus YLR102C, strain apc9, hits give low values 1.02 | locus YLR113W, strain HOG1, hits give low values 1 | locus YLR221C, strain rsa3, hits give low values 0.955 | locus YLR258W, strain gsy2, hits give low values 0.983 | locus YLR262C, strain YPT6 (second series), hits give low values 1 | locus YLR262C, strain YPT6, hits give low values 0.977 | locus YLR268W, strain sec22, hits give low values 1.03 | locus YLR320W, strain mms22, hits give low values 0.978 | locus YLR330W, strain CHS5, hits give low values 1 | locus YLR342W, strain FKS1 (second series), hits give low values 1 | locus YLR342W, strain FKS1, hits give low values 1 | locus YLR357W, strain rsc2, hits give low values 1.01 | locus YLR370C, strain arc18, hits give low values 0.993 | locus YLR371W, strain rom2, hits give low values 1 | locus YLR384C, strain iki3, hits give low values 0.994 | locus YLR418C, strain cdc73, hits give low values 1.05 | locus YML016C, strain PPZ1, hits give low values 1.01 | locus YML032C, strain rad52, hits give low values 0.999 | locus YML120C, strain ndi1, hits give low values 0.964 | locus YML124C, strain tub3, hits give low values 1.01 | locus YMR058W, strain fet3, hits give low values 1.01 | locus YMR078C, strain ctf18, hits give low values 1.03 | locus YMR125W, strain sto1, hits give low values 0.996 | locus YMR129W, hits give low values 0.999 | locus YMR205C, strain PFK2, hits give low values 0.992 | locus YMR223W, strain ubp8, hits give low values 1.02 | locus YMR231W, strain pep5, hits give low values 1 | [2] 0.983 | locus YNL067W, strain RPL9B, hits give low values 0.995 | locus YNL071W, strain lat1, hits give low values 1 | locus YNL183C, strain NPR1, hits give low values 0.956 | locus YNL209W, strain ssb2, hits give low values 1 | locus YNL233W, strain BNI4, hits give low values 1 | locus YNL248C, strain rpa49, hits give low values 1 | locus YNL250W, strain rad50, hits give low values 1.02 | locus YNL271C, strain bni1, hits give low values 1.02 | locus YNL298W, strain CLA4, hits give low values 1.03 | locus YNL307C, strain MCK1, hits give low values 1.02 | locus YNL322C, strain KRE1 (second series), hits give low values 0.991 | [3] 0.998 | locus YNR049C, strain mso1, hits give low values 1.01 | locus YNR052C, strain pop2, hits give low values 1.02 | locus YOL012C, strain htz1 1.26 | locus YOL147C, strain pex11, hits give low values 1.02 | locus YOR001W, strain rrp6, hits give low values 1.03 | locus YOR061W, strain CKA2, hits give low values 1.01 | locus YOR069W, strain VPS5, hits give low values 0.987 | locus YOR070C, strain gyp1, hits give low values 0.999 | locus YOR080W, strain dia2, hits give low values 0.994 | locus YOR083W, strain WHI5, hits give low values 1 | locus YOR106W, strain vam3, hits give low values 1 | locus YOR136W, strain idh2, hits give low values 1.02 | locus YOR144C, strain elg1, hits give low values 1.01 | locus YOR184W, strain ser1, hits give low values 1.03 | locus YOR231W, strain MKK1, hits give low values 0.983 | locus YOR265W, strain rbl2, hits give low values 0.996 | locus YOR270C, strain vph1, hits give low values 1.01 | locus YOR290C, strain snf2, hits give low values 0.966 | locus YOR316C, strain cot1, hits give low values 1.02 | locus YPL051W, strain arl3, hits give low values 1.01 | locus YPL055C, strain LGE1, hits give low values 0.985 | locus YPL078C, strain atp4, hits give low values 1 | locus YPL106C, strain sse1, hits give low values 0.99 | locus YPL240C, strain hsp82, hits give low values 0.997 | locus YPL256C, strain CLN2, hits give low values 0.982 | locus YPR119W, strain clb2, hits give low values 1.01 | locus YPR141C, strain kar3, hits give low values 1.02 | locus YPR163C, strain tif3, hits give low values 1.02 | locus YPR167C, strain met16, hits give low values 1.02 | strain wtn01, hits give low values 1.03
